The values below come from ChEMBL document CHEMBL3988442, “University of Dundee, Small-Polar-MMV Screening Library” (2021).

In all, about 48,000 compounds went through this assay and about 13,000 (27%) showed an effect of 50% or more. The list shows a part of the results.

The assay relates to Wolbachia pipientis. Description: Anti-Wolbachia Cell-Based Screen. Format: functional. Details: scale not given: in the data most compounds retested in dose-response had high values. The settings on record: 5 µM.
Regarding `CC(C)CS(=O)(=O)CC(=O)N1CCCC1c1noc(C2CC2)n1` (stereo unspecified), the “Percent Effect” value is given as -6.47%.
For `CCn1cnnc1CNC(=O)N1CCN(CC(C)C)CC1`, the “Percent Effect” value came out at 151.2%.
In the case of `CNc1nc(CNC(=O)Nc2cccc(F)c2)cs1`, the “Percent Effect” value came out at -0.1987%.
As for `CCOCCN1CCN(CCC(=O)N2CCCCC2)CC1C` (stereo unspecified), the “Percent Effect” value is recorded as -8.269%.
Regarding `CCCN1CCN(C(=O)c2cc3ccccc3cn2)[C@H]2CS(=O)(=O)C[C@H]21`, the “Percent Effect” value is 0.5207%.
For `O=C(N[C@@H]1CN(c2ncccn2)[C@@H]2CCCO[C@@H]21)c1cscn1` the value was -1.481%.
For the compound `CNc1cncc(C2CCCN2C(=O)Cn2ccnc2C)n1` (stereo unspecified), the “Percent Effect” value is 100.6%.
In the case of `Cc1cccc(Cc2cc(C)nc(C3CCCNC3)c2)c1` (stereo unspecified), the “Percent Effect” value was 70.21%.
For `O=C(c1cccn1-c1ccc2c(c1)OCCO2)N1CCCC1` the value was 97.35%; for `CCc1nc(CCn2cc(-c3nccn3C)nn2)no1`, -10.63%; for `O=C(O)C(F)(F)F.O=C(c1cnccn1)N1CCOC2(CCN(Cc3ccsc3)CC2)C1`, -59.08%.
For `CNc1cncc(C2CCCN2C(=O)c2ccc3oc(=O)n(C)c3c2)n1` (stereo unspecified) the value was -20.51%; for `CCc1cnc(C)nc1NCCNc1nc(C)cc(=O)[nH]1`, -6.452%.
Next, `O=CO.c1cc2nccc(CC3CCCN(Cc4c[nH]cn4)CC3)c2cn1` (stereo unspecified): 92.48%; `O=C(NCc1ccccn1)Nc1cc(C(F)(F)F)c[nH]c1=O`: 4.379%; `Cc1ncccc1C(=O)Nc1cccc(Cn2ccccc2=O)c1`: 100.7%.
On to `Cc1nnc(SCCC(=O)N(C)Cc2ccc(F)cc2F)[nH]1`, for which the “Percent Effect” value was 2.141%.
In the case of `COCC(O)CN1CC(C)(C)CN(C(=O)CCc2ccccc2)CC1=O` (stereo unspecified), the “Percent Effect” value is 110.7%.
As for `CC(C)c1nc(CN(C)C2CCN(Cc3nnc(C4CC4)o3)C2)no1` (stereo unspecified), the “Percent Effect” value was found to be 123.9%.
As for `CCC(CC)NC(=O)Cn1cc(-c2ccccc2)cn1`, the “Percent Effect” value turned out to be 106.4%.
Consider `CCOC(=O)NC(=O)CSC(C)c1ccccc1F` (stereo unspecified), for which the “Percent Effect” value is 4.048%.
Next, `O=c1n(Cc2cccc(F)c2)nc2ncccn12`: 124.9%; `CN1CCCC(CNC(=O)N2CCN(Cc3ccon3)CC2)C1` (stereo unspecified): -11.04%.
For `O=C(N1CCCO1)[C@@]12CCO[C@@H]1CCN(Cc1ccsc1)C2` the value was 127%; for `CCN(Cc1nnnn1C1CC1)c1cc(C)ccc1C`, -3.19%; for `Cc1nc(C2CCCN(C(=O)CCCn3cccn3)C2)no1` (stereo unspecified), 10.77%.
For `O=C(c1ccsc1)N1CCc2c(nc(-c3ccncc3)[nH]c2=O)C1` the value was -0.2016%; for `CCN(Cc1nccn1C)C(=O)c1ccc(NCC(C)C)nc1`, -32.37%.
For the compound `COc1cccc(Cl)c1C(C(=O)O)N(C)Cc1nnc(C)o1` (stereo unspecified), the “Percent Effect” value is given as 7.233%.
For `CN(CCCc1cnn(C)c1)Cc1cc2n(n1)CCNC2` the value was 121.7%; for `Cc1ccc(N2CCCC(N(C)Cc3cc(C)no3)C2)nn1` (stereo unspecified), 1.683%; for `CS(=O)(=O)N1C[C@@H](NC(=O)c2ccno2)[C@@H]2OCCC[C@@H]21`, 112.1%.
On to `CN(C)C(=O)C1CN(Cc2ccsc2)Cc2ccnn2C1.O=C(O)C(F)(F)F` (stereo unspecified), for which the “Percent Effect” value is -5.507%.
Next, `CC(C)Oc1ncccc1CNC(=O)N1CCC(C(N)=O)C1` (stereo unspecified): -8.219%; `Cc1ccc(CCCC(=O)N2CC(=O)Nc3cccnc32)s1`: -7.748%.
Consider `Nc1nc2c(c(N3CCCC(OCc4ccccn4)C3)n1)CCNCC2` (stereo unspecified), for which the “Percent Effect” value came out at 94.61%.
Turning to `O=C1COc2ccc(S(=O)(=O)N3CCOCC3)c3c2N1CCC3`, the “Percent Effect” value was determined as 16.87%.
For `CNS(=O)(=O)Cc1ccc(CNC(=O)c2ccccn2)cc1` the value was 102.4%; for `COc1ccc(CN2CC[C@@]3(O)CCCC[C@H]3C2)cc1C(=O)O`, -6.5%; for `NC(=O)C1Cc2ccccc2CN1CCC(=O)N1CCc2ccccc21` (stereo unspecified), -4.733%.
As for `Cc1cc(NCCNc2ncccc2C)n2nc(C)cc2n1`, the “Percent Effect” value is 109.3%.
Next, `Cc1csc(NC(=O)[C@@H]2C[C@H]3[C@H](CCN3S(C)(=O)=O)O2)n1`: 118.9%; `Cc1cc(C(=O)N2CCC3(CC2)C(=O)NCCN3CC(C)C)c(C)o1`: 4.806%; `N#Cc1ccc(OCCOc2ccccc2C(=O)N2CCOCC2)cc1`: 2.422%.
For `O=C(CC1COCCN1)NCCc1nc(Cc2ccccc2)no1` (stereo unspecified) the value was 18.61%; for `COc1cccc(S(=O)(=O)N2C[C@H](OC)[C@]3(CCCO3)C2)c1`, 151.5%; for `CN(C)c1nc2c(c(N3CCC(O)CC3)n1)CN(CC(C)(C)C)CC2`, 3.405%.
Next, `NCC(=O)N1CCC(c2cncc(Oc3cccnc3)n2)CC1`: 115.4%.
As to `Cc1cc(C(F)(F)F)nc(CCNC(C)Cn2cncn2)n1` (stereo unspecified), the “Percent Effect” value turned out to be 108.9%.
Next, `CC(C)N1CCCC2(CCN(C(=O)CCCn3cncn3)C2)C1=O` (stereo unspecified): 0.7052%; `CN(Cc1ccc(F)c(F)c1)C(=O)CCc1nc(-c2nnc[nH]2)no1`: -9.092%.
Next, `CN(C)CC1COCCN1C(=O)C1(c2cccs2)CCCC1.O=CO` (stereo unspecified): -9.313%; `O=c1c2ccccc2nc2n1CCC2O` (stereo unspecified): 1.424%; `COc1ccc(NC(=O)CN2CCCCC2C2OCCO2)cc1` (stereo unspecified): 17.05%.
As to `CCn1nc(C)c(NC(=O)c2cc(NC(=O)C3CC3)n(C)n2)c1C`, the “Percent Effect” value was -7.543%.
As for `COCCn1cc(NCc2c[nH]nc2C(C)(C)C)cn1`, the “Percent Effect” value is given as 0.5813%.
For `O=S(=O)(NC[C@H]1OC[C@@H](NCc2cccs2)[C@@H]1O)c1ccccc1`, the “Percent Effect” value is recorded as -1.267%.
Next, `COc1ccccc1CC1CCCN(C(=O)c2n[nH]c3c2CCC3)C1` (stereo unspecified): -10.41%; `CNC(=O)NCC1CCC2(CCN(c3ncccn3)CC2)CO1` (stereo unspecified): 88.92%; `COc1cnc(C2(O)CCN(C(=O)c3ccco3)CC2)c(OC)n1`: 113.8%.
Consider `COc1ccc(C2CCCN2C(=O)c2ccc(=O)n(C)c2)cc1OC` (stereo unspecified), for which the “Percent Effect” value amounted to -4.846%.
Consider `COc1ccccc1OC1(C(=O)O)CCN(c2ncnc(C)c2C)CC1`, for which the “Percent Effect” value is recorded as -46.26%.
As for `O=C(N1CCOCC1)N1CCN(c2ccnc3ccsc23)CC1`, the “Percent Effect” value is 30.34%.
Take `CCn1nnc(NCc2ccccc2OCc2ccc(Cl)cc2)n1`: the “Percent Effect” value was determined as 122%.
`NC(=O)c1ccc(N2CCCCC2)c(NC(=O)c2cncc(Br)c2)c1`: the “Percent Effect” value is reported as 8.346%.
Next, `CC(C)NC(=O)c1nc(Cn2c(C(F)(F)F)nc3ccccc32)no1`: 97.59%.
Next, `COCCN1CCCn2cnc(CNC3CCCC3)c2C1.Cl.Cl`: -22.39%; `CCN1CC2(CC1=O)CN(C(=O)C(C)C)CCN(S(=O)(=O)CC)C2` (stereo unspecified): 12.11%.
As for `Cc1cn2c(n1)CCC(NC(=O)c1c[nH]c(C)n1)C2` (stereo unspecified), the “Percent Effect” value stood at 3.74%.
For `COCc1ncc(-c2nccn2CCN(C)C)cn1` the value was 3.066%; for `c1nc2n(n1)CC(NCc1csc(-c3ccsc3)n1)CC2` (stereo unspecified), -11.03%.
For `Cc1cnn(CCNCCCOc2ccc(C#N)cc2)c1` the value was 4.876%.
For `N#Cc1ccc(N2CCC3(CC2)COCCN3Cc2cccnc2)cc1.O=C(O)C(F)(F)F` the value was -19.62%.
Turning to `CC(=O)N1CCN(C(=O)NCCCc2cn[nH]c2C)CC1`, the “Percent Effect” value was -4.106%.
For `O=C1NCCCCC1Sc1ccc(F)cc1F` (stereo unspecified) the value was 103.3%; for `COCC1CN(C(=O)Nc2cc(Cl)ccc2F)CCO1` (stereo unspecified), -13.77%; for `CN(C)C(=O)COC[C@]12COC[C@H]1CN(Cc1ccco1)C2.O=C(O)C(F)(F)F`, 94.75%.
Next, `CCN(Cc1cccs1)C(=O)c1ccc(=O)n(C)c1`: 17.88%; `CS(=O)(=O)CCCNC(=O)NC1CC(c2cccc(Cl)c2)C1` (stereo unspecified): -3.705%; `COC[C@@]12CCO[C@@H]1CCN(Cc1ccc(C)s1)C2.O=C(O)C(F)(F)F`: -10.75%.
For `Cc1ccc2c(n1)N(CC1CC1)CCN(C(=O)NC1CC1)C2.O=C(O)C(F)(F)F` the value was -6.473%; for `COCCCN1CC2(CCCCN2C(C)=O)CC1=O` (stereo unspecified), 3.783%.
Take `CC(NC(=O)c1ccoc1)C(=O)N(C)Cc1ccc(O)cc1` (stereo unspecified): the “Percent Effect” value is reported as -3.093%.
As for `CCC(OC)C(=O)NCC1CCN(c2cnn(C)c(=O)c2)CC1` (stereo unspecified), the “Percent Effect” value was -16.23%.
Turning to `Cl.OC[C@H]1CC[C@]2(CC1)CN(Cc1ccccc1F)Cc1ccccc1O2`, the “Percent Effect” value is reported as -7.813%.
On to `Cn1cc(S(=O)(=O)NCC(C)(O)c2ccsc2)cn1` (stereo unspecified), for which the “Percent Effect” value is recorded as 76.2%.
Take `OC1(CNCc2noc(Cc3ccccc3)n2)CCCNC1` (stereo unspecified): the “Percent Effect” value is recorded as 0.3473%.
Regarding `CC(C(=O)O)N1CC2(CCC1=O)CCN(CCSc1ccccc1)CC2` (stereo unspecified), the “Percent Effect” value came to -16.96%.
For `Cc1cc(C)n(-c2cccc(NC(=O)N3CCC[C@@H]3CO)c2)n1` the value was -12.47%; for `NC1CCN(C(=O)c2cnc(Cc3c(Cl)cccc3Cl)nc2O)C1` (stereo unspecified), -9.17%.
For the compound `Cc1cc(-c2cc(N)c(=O)n(CC(=O)NC3CCCCC3)n2)c(C)o1`, the “Percent Effect” value was 117.4%.
As to `CC(NC(=O)NCCNc1ccccn1)c1cccs1` (stereo unspecified), the “Percent Effect” value was 84.24%.
As to `CN(CCc1nc2cc(Cl)ccc2[nH]1)C(=O)c1ncn[nH]1`, the “Percent Effect” value is reported as 8.261%.
On to `COc1ncccc1NC(=O)NCC1CC1`, for which the “Percent Effect” value is reported as 5.858%.
Consider `CC(C)=CCC1(C(=O)O)CCCN(c2cc(N)ncn2)C1` (stereo unspecified), for which the “Percent Effect” value worked out at -4.514%.
Next, `CC(C)NC(=O)COc1nc(C(C)C)no1`: -19.75%.
For `COc1cccc(NC(=O)N(CCO)C2CCc3ccccc32)c1` (stereo unspecified) the value was -4.61%.
Turning to `Cc1noc(C)c1CN1CC2(CCCCN2c2cncnc2)CC1=O` (stereo unspecified), the “Percent Effect” value is 1.289%.
Take `CN1Cc2cc(F)ccc2N(CC(O)C(F)(F)F)CCC1=O` (stereo unspecified): the “Percent Effect” value was 104.4%.
In the case of `c1ccc(CN2Cc3ccnn3CC(COCc3cccnc3)C2)nc1` (stereo unspecified), the “Percent Effect” value was -0.5546%.
With `CC(C)c1nc(CN2CCOC(Cn3cncn3)C2)cs1` (stereo unspecified), the “Percent Effect” value stood at 78.62%.
